# Laboratory results reported in the supplement of paper PMC8728848.
# The sample as a whole holds a higher share of the strongest signals than the screen did.
# B1: PX14404-bvu-534-26-534 (Bacteroides vulgatus) (protein)
# chain: EDPRGKLTPENFFSTQDELNMSIYALYQKVNLSQVYTNMQLPQWQGDDITTNPGSNKQPAAEMDKFAAANNNKGVKDAWNMHYAIVKAANLIIQGASKTPTTQDEINIALGQAKFWRAYAYFTLVRLWGPLPMNLDNVNDDYTKPLSPVEEVYGHIVQDLTEAEAVLPTGYSGSPRFLNGVNVYVTRQAAKSTLAAVYMAMAGWPMNKTEYYAKAAEKAKEVIEGVNRGEYEYKLDKDYKDVYAMSNNYNNETVLGINYSPFVDWAQDSELTSCNQFESLGGWGDAWGEIRFWKEFPDGPRKDATYDPKIRLKDGTLVDWWELKEDGTPVVPEHHPMFSIFSVNWDPASKVNTSAPYDYTKPASQNMCNDHRHRIIRYSEVLLWYAEAKARTGQTDELAFKCLNDVRERAGLEPLTGLSADDLAEAAYKEHGWEVAGYWVALVTRRADQFRMNRLKDTFKERAENTAVEVADGILVKESVEYTNRTWSDNLMYLPYPDMDSQKNPNLVR
# Key:
# Test in all cases: glycan array binding signal (z-score within array); higher = stronger binding
# Conditions in all cases: glycan notation: IUPAC condensed, linker removed
# [1] = molecular target: Fuc(a1-2)Gal(b1-3)GalNAc(a1-3)[Fuc(a1-2)]Gal(b1-4)GlcNAc
# In short: (§1)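 The binding signal is a Z-score computed within each array. Data were drawn from 3228 arrays in the Consortium for Functional Glycomics database, restricted to those with a known protein sequence. Scores were averaged over arrays of the same protein sequence at different concentrations or buffers, and over linkers, and negative values can be taken as non-binding.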
# [2] = molecular target: Fuc(a1-2)Gal(b1-3)GalNAc(b1-3)Gal(a1-4)Gal(b1-4)Glc
# In short: as §1
# [3] = molecular target: Fuc(a1-2)Gal(b1-3)GalNAc(b1-4)[Neu5Ac(a2-3)]Gal(b1-4)Glc
# In short: as §1
# [4] = molecular target: Fuc(a1-2)Gal(b1-3)GlcNAc(b1-3)[Fuc(a1-2)Gal(b1-3)GlcNAc(b1-6)]GalNAc
# In short: as §1
# [5] = molecular target: Fuc(a1-2)Gal(b1-4)Glc6S
# In short: as §1
# [6] = molecular target: Fuc(a1-2)Gal6S(b1-4)Glc
# In short: as §1
# [7] = molecular target: Fuc(a1-2)[Gal(a1-3)]Gal(b1-3)GalNAc
# In short: as §1
# [8] = molecular target: Fuc(a1-2)[Gal(a1-3)]Gal(b1-4)GlcNAc(b1-3)[Fuc(a1-2)[Gal(a1-3)]Gal(b1-4)GlcNAc(b1-6)]GalNAc
# In short: as §1
# [9] = molecular target: Fuc(a1-2)[Gal(a1-4)]Gal(b1-4)GlcNAc
# In short: as §1
# [10] = molecular target: Fuc(a1-2)[GalNAc(a1-3)]Gal(b1-4)GlcNAc(b1-2)Man(a1-3)[Fuc(a1-2)[GalNAc(a1-3)]Gal(b1-4)GlcNAc(b1-2)Man(a1-6)]Man(b1-4)GlcNAc(b1-4)GlcNAc
# In short: as §1
# [11] = molecular target: Fuc(a1-2)[GalNAc(a1-3)]Gal(b1-4)GlcNAc(b1-3)Gal(b1-4)GlcNAc(b1-3)Gal(b1-4)GlcNAc
# In short: as §1
# [12] = molecular target: Gal(a1-3)[Gal(a1-4)]Gal(b1-4)GlcNAc
# In short: as §1
# [13] = molecular target: Gal(b1-3)GlcNAc(a1-6)Gal(b1-4)GlcNAc
# In short: as §1
# [14] = molecular target: Gal(b1-3)GlcNAc6S
# In short: as §1
# [15] = molecular target: Gal(b1-3)[Neu5Ac(a2-6)]GlcNAc(b1-4)Gal(b1-4)Glc
# In short: as §1
# [16] = molecular target: Gal(b1-3)[Neu5Ac(b2-6)]GalNAc
# In short: as §1
# [17] = molecular target: Gal(b1-4)Glc6S
# In short: as §1
# [18] = molecular target: Gal(b1-4)GlcNAc(b1-2)Man(a1-3)Man(b1-4)GlcNAc(b1-4)GlcNAc
# In short: as §1
# [19] = molecular target: Gal(b1-4)GlcNAc(b1-2)[Gal(b1-4)GlcNAc(b1-6)]Man(a1-6)[Gal(b1-4)GlcNAc(b1-2)Man(a1-3)]Man(b1-4)GlcNAc(b1-4)[Fuc(a1-6)]GlcNAc
# In short: as §1
# [20] = molecular target: Gal(b1-4)GlcNAc(b1-2)[Gal(b1-4)GlcNAc(b1-6)]Man(a1-6)[GlcNAc(b1-4)][Gal(b1-4)GlcNAc(b1-2)Man(a1-3)]Man(b1-4)GlcNAc(b1-4)GlcNAc
# In short: as §1
# [21] = molecular target: Gal(b1-4)GlcNAc(b1-3)Gal(b1-4)GlcNAc(b1-3)[Gal(b1-4)GlcNAc(b1-3)Gal(b1-4)GlcNAc(b1-6)]GalNAc
# In short: as §1
# [22] = molecular target: Gal(b1-4)GlcNAc(b1-3)Gal(b1-4)GlcNAc(b1-6)[Gal(b1-3)]GalNAc
# In short: as §1
# [23] = molecular target: Gal(b1-4)GlcNAc(b1-3)GalNAc
# In short: as §1
# [24] = molecular target: Gal6S(b1-4)Glc6S
# In short: as §1
# [25] = molecular target: GalNAc(b1-4)GlcNAc
# In short: as §1
# [26] = molecular target: Glc(b1-4)Glc
# In short: as §1
# [27] = molecular target: GlcNAc(a1-4)Gal(b1-3)GlcNAc
# In short: as §1
# [28] = molecular target: GlcNAc(b1-2)[GlcNAc(b1-6)]Man(a1-6)[GlcNAc(b1-4)][GlcNAc(b1-2)Man(a1-3)]Man(b1-4)GlcNAc(b1-4)GlcNAc
# In short: as §1
# [29] = molecular target: GlcNAc(b1-3)Gal(b1-4)GlcNAc(b1-6)[Gal(b1-3)]GalNAc
# In short: as §1
# [30] = molecular target: GlcNAc(b1-3)[GlcNAc(b1-6)]Gal(b1-4)GlcNAc
# In short: as §1
# [31] = molecular target: Kdn(a2-3)Gal(b1-3)GalNAc
# In short: as §1
# [32] = molecular target: Man(a1-2)Man(a1-3)Man
# In short: as §1
# [33] = molecular target: Man(a1-2)Man(a1-3)[Man(a1-6)]Man(a1-6)[Man(a1-2)Man(a1-3)]Man(b1-4)GlcNAc(b1-4)GlcNAc
# In short: as §1
# [34] = molecular target: Man(a1-3)[Man(a1-6)]Man(a1-6)[Man(a1-3)]Man
# In short: as §1
# [35] = molecular target: Neu5Ac(a2-3)Gal(b1-3)GlcNAc
# In short: as §1
# [36] = molecular target: Neu5Ac(a2-3)Gal(b1-3)GlcNAc(b1-3)Gal(b1-4)GlcNAc
# In short: as §1
# [37] = molecular target: Neu5Ac(a2-3)Gal(b1-3)GlcNAc(b1-6)GalNAc
# In short: as §1
# [38] = molecular target: Neu5Ac(a2-3)Gal(b1-4)GlcNAc(b1-2)Man(a1-3)[Neu5Ac(a2-6)Gal(b1-4)GlcNAc(b1-2)Man(a1-6)]Man(b1-4)GlcNAc(b1-4)GlcNAc
# In short: as §1
# [39] = molecular target: Neu5Ac(a2-3)Gal(b1-4)GlcNAc(b1-2)[Neu5Ac(a2-3)Gal(b1-4)GlcNAc(b1-6)]Man(a1-6)[Neu5Ac(a2-3)Gal(b1-4)GlcNAc(b1-2)Man(a1-3)]Man(b1-4)GlcNAc(b1-4)GlcNAc
# In short: as §1
# [40] = molecular target: Neu5Ac(a2-3)Gal(b1-4)[Fuc(a1-3)]GlcNAc(b1-3)Gal(b1-4)[Fuc(a1-3)]GlcNAc(b1-3)Gal(b1-4)[Fuc(a1-3)]GlcNAc
# In short: as §1
# [41] = molecular target: Neu5Ac(a2-3)Gal(b1-4)[Fuc(a1-3)]GlcNAc(b1-3)GalNAc
# In short: as §1
# [42] = molecular target: Neu5Ac(a2-3)Gal(b1-4)[Fuc(a1-3)]GlcNAc(b1-6)[Neu5Ac(a2-3)Gal(b1-3)]GalNAc
# In short: as §1
# [43] = molecular target: Neu5Ac(a2-3)Gal6S(b1-4)GlcNAc
# In short: as §1
# [44] = molecular target: Neu5Ac(a2-3)GalNAc
# In short: as §1
# [45] = molecular target: Neu5Ac(a2-3)[GalNAc(b1-4)]Gal(b1-4)Glc
# In short: as §1
# [46] = molecular target: Neu5Ac(a2-6)Gal(b1-4)GlcNAc
# In short: as §1
# [47] = molecular target: Neu5Ac(a2-6)Gal(b1-4)GlcNAc(b1-2)Man
# In short: as §1
# [48] = molecular target: Neu5Ac(a2-6)Gal(b1-4)GlcNAc(b1-2)[Neu5Ac(a2-6)Gal(b1-4)GlcNAc(b1-4)]Man(a1-3)[GlcNAc(b1-4)][Neu5Ac(a2-6)Gal(b1-4)GlcNAc(b1-2)[Neu5Ac(a2-6)Gal(b1-4)GlcNAc(b1-6)]Man(a1-6)]Man(b1-4)GlcNAc(b1-4)GlcNAc
# In short: as §1
# [49] = molecular target: Neu5Ac(a2-6)Gal(b1-4)GlcNAc(b1-3)Gal(b1-4)GlcNAc(b1-3)[Neu5Ac(a2-6)Gal(b1-4)GlcNAc(b1-3)Gal(b1-4)GlcNAc(b1-6)]GalNAc
# In short: as §1
# [50] = molecular target: Neu5Ac(a2-6)Gal(b1-4)GlcNAc(b1-6)GalNAc
# In short: as §1
# [51] = molecular target: Neu5Ac(a2-6)Gal(b1-4)GlcNAc(b1-6)[Gal(b1-3)GlcNAc(b1-3)]Gal(b1-4)Glc
# In short: as §1
# [52] = molecular target: Neu5Ac(a2-6)GlcNAc(b1-4)GlcNAc
# In short: as §1
# [53] = molecular target: Neu5Ac(a2-8)Neu5Ac(a2-8)Neu5Ac(a2-3)[GalNAc(b1-4)]Gal(b1-4)Glc
# In short: as §1
# [54] = molecular target: Neu5Ac(a2-8)Neu5Gc(a2-3)Gal(b1-4)GlcNAc
# In short: as §1
# [55] = molecular target: Neu5Gc(a2-6)GalNAc
# In short: as §1
binder,measurement,setting,value
B1,glycan array binding signal (z-score),[1],-0.799
same,glycan array binding signal (z-score),[2],0.314
same,glycan array binding signal (z-score),[3],-0.348
same,glycan array binding signal (z-score),[4],2.03
same,glycan array binding signal (z-score),[5],2.24
same,glycan array binding signal (z-score),[6],2.73
same,glycan array binding signal (z-score),[7],0.15
same,glycan array binding signal (z-score),[8],0.311
same,glycan array binding signal (z-score),[9],0.074
same,glycan array binding signal (z-score),[10],0.042
same,glycan array binding signal (z-score),[11],-0.561
same,glycan array binding signal (z-score),[12],3.57
same,glycan array binding signal (z-score),[13],-0.215
same,glycan array binding signal (z-score),[14],-0.497
same,glycan array binding signal (z-score),[15],0.099
same,glycan array binding signal (z-score),[16],-1.21
same,glycan array binding signal (z-score),[17],0.084
same,glycan array binding signal (z-score),[18],-0.296
same,glycan array binding signal (z-score),[19],-0.583
same,glycan array binding signal (z-score),[20],-0.45
same,glycan array binding signal (z-score),[21],-0.105
same,glycan array binding signal (z-score),[22],4.7
same,glycan array binding signal (z-score),[23],-0.885
same,glycan array binding signal (z-score),[24],3.4
same,glycan array binding signal (z-score),[25],-0.29
same,glycan array binding signal (z-score),[26],-0.903
same,glycan array binding signal (z-score),[27],0.178
same,glycan array binding signal (z-score),[28],-1.21
same,glycan array binding signal (z-score),[29],-0.575
same,glycan array binding signal (z-score),[30],-0.97
same,glycan array binding signal (z-score),[31],1.92
same,glycan array binding signal (z-score),[32],1.24
same,glycan array binding signal (z-score),[33],-0.161
same,glycan array binding signal (z-score),[34],2.67
same,glycan array binding signal (z-score),[35],0.177
same,glycan array binding signal (z-score),[36],-0.891
same,glycan array binding signal (z-score),[37],-0.09
same,glycan array binding signal (z-score),[38],0.576
same,glycan array binding signal (z-score),[39],-0.695
same,glycan array binding signal (z-score),[40],0.228
same,glycan array binding signal (z-score),[41],0.921
same,glycan array binding signal (z-score),[42],3.23
same,glycan array binding signal (z-score),[43],0.553
same,glycan array binding signal (z-score),[44],0.608
same,glycan array binding signal (z-score),[45],-1.43
same,glycan array binding signal (z-score),[46],0.634
same,glycan array binding signal (z-score),[47],-0.24
same,glycan array binding signal (z-score),[48],-0.206
same,glycan array binding signal (z-score),[49],0.075
same,glycan array binding signal (z-score),[50],0.144
same,glycan array binding signal (z-score),[51],-1.1
same,glycan array binding signal (z-score),[52],-0.51
same,glycan array binding signal (z-score),[53],0.28
same,glycan array binding signal (z-score),[54],12.9
same,glycan array binding signal (z-score),[55],1.92
